Data taken from PubChem BioAssay AID2098 (Broad Institute, 2009).
Hit rate of the full screen: of about 300,000 compounds, about 2,300 (0.77%) were called active. The list comes from a sample in which actives are over-represented; it also holds similar structures and randomly drawn compounds. Values without a mark were called inactive.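 How the source made its calls: active means more than half of replicate wells show activity change below -50%, luminescence cut by over half; inconclusive means some wells, but at most half, below -50%; inactive means no replicate well below -50%.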

Test: blocking HSF1-driven luciferase expression – cell-based, NIH3T3, luminescence, primary screen (AID 2098);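 further: luciferase reports HSF-1 transcriptional activity via heat shock element; 0% = median of DMSO wells and -100% = zero luminescence signal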
Settings: NIH3T3-HGL HSE-luciferase, MG132-induced, luminescence 8 h; active compounds read low; screened at 7.5 µM (by protocol)

Row | Structure (SMILES) | activity change, negative = inhibition
1 | CCOC(=O)c1c(C)[nH]c(C(=O)OCC(=O)c2ccc(OC)cc2OC)c1C | 1.38%
2 | CCOc1ccc(OCc2cccc(C(=O)N(CC)CC)c2)cc1 | -51.8% (active)
3 | O=C(Nc1cccc2ncccc12)C(Cl)(Cl)Cl | -59.5% (active)
4 | Cn1c(SCC(=O)c2ccccc2)ncc(C(=O)Nc2ccc(F)cc2)c1=O | 3.83%
5 | O=C(O)CCn1c(Cc2ccccc2)nc2ccccc21 | 0.662%
6 | COc1cc2c(cc1OC)C(Cc1cc(OC)c(OC)cc1[N+](=O)[O-])=NCC2 | -5.53%
7 | COc1cc(/C=N/NC(=O)c2ccc(N3CCCC3=O)cc2)ccc1O | -2.17%
8 | Cc1cccc(-n2ncc(C#N)c2-n2cccc2)c1 | 2.7%
9 | CN(CC(=O)NCc1cccnc1)S(=O)(=O)c1cc(Cl)ccc1Cl | 1.42%
10 | COc1ccc(NC(=O)CN(C)C(=O)c2ccc(COc3ccccc3)o2)cc1 | 3.16%
11 | COc1ccc(-c2nnc(SCC(=O)Nc3cccnc3Cl)n2C)cc1 | -3.85%
12 | CC(C)(CCl)C(=O)Nc1ccc(Sc2ccc(F)cc2)cc1 | 6.39%
13 | CSc1ncccc1C(=O)NC1CCCCCC1 | -4.75%
14 | CN(C)CCCNC(=S)N1CCC(c2nc3ccccc3[nH]2)CC1 | -2.77%
15 | O=C(Nc1cccc(F)c1)c1cc(-c2ccco2)nc2ccccc12 | -58.6% (active)
16 | Cc1cccc(N2CCN(C(c3ccc(N(C)C)cc3)c3nnnn3C(C)(C)C)CC2)c1C (configuration not stated) | -2.19%
17 | c1ccc(-c2c[nH]c(-c3ccccc3)c2)cc1 | -83.8%
18 | O=C(COc1ccccc1)Nc1ccc(C(=O)N2CCCC2)cc1 | -3.01%
19 | O=S(=O)(NCc1ccccn1)c1ccc(F)cc1 | -83.2% (active)

Row | Structure (SMILES) | activity change, negative = inhibition
20 | O=C(c1ccc(O)cc1)c1ccc(C(=O)O)c(C(=O)O)c1 | -68% (active)
21 | C=CCn1c(C)cc(C(=O)CN2C(=O)c3ccccc3C2=O)c1C | 8.2%
22 | CCCc1cc(=O)[nH]c2nnc(SCC(=O)Nc3nnc(SCC)s3)n12 | -2.82%
23 | CCc1cccc(NC(=O)COC(=O)C2CCN(c3ccc(C(F)(F)F)cn3)CC2)c1 | -4.52%
24 | COc1ccc(C(=O)O/N=C(\N)c2ccccn2)cc1[N+](=O)[O-] | 12.7%
25 | O=C(Nc1cccnc1)c1cccc(S(=O)(=O)N2CCCC2)c1 | -0.574%
26 | COc1cccc(OCC(=O)NNC(=O)c2cnccn2)c1 | -5.69%
27 | COC(=O)CCCC1=CC2=C(c3ccccc3)C(=O)C(C)(OC(=O)C3CCCC3)C(=O)C2=CN1c1ccc(OC)cc1 (configuration not stated) | -88.7% (active)
28 | COc1ccc(NS(=O)(=O)c2ccc(C)c(C(=O)N(C)Cc3ccc(OC)cc3OC)c2)cc1 | -0.123%
29 | COc1ccccc1NC(=O)C(C)OC(=O)CC1CCCC1 (configuration not stated) | -4.1%
30 | COC(=O)c1sc(NC(=O)c2ccc(OC)cc2OC)nc1C | -40.1%
31 | COc1cccc(NC(=O)C2CCCN(c3ncnc4c3nc3n4CCCCC3)C2)c1 (configuration not stated) | -3.75%
32 | C=CCOc1ccc(/C=C2\SC(=S)N(CCC(=O)O)C2=O)cc1 | -55% (active)
33 | COc1ccccc1C(=O)NC(=O)COC(=O)c1ccco1 | -2.8%
34 | CC1COc2ccccc2N1S(=O)(=O)c1ccccc1 (configuration not stated) | -6.19%
35 | C/C(=N\NC(=O)CC(C)C)c1c(C(F)(F)F)[nH]n(-c2nc3ccccc3s2)c1=O | -6.15%
36 | CC(C)(C)Oc1ccccc1Nc1nc(NCCO)nc(N2CCCC2)n1 | -2.91%
37 | NC(=O)c1ccsc1NC(=O)COC(=O)Cc1n[nH]c(=O)c2ccccc12 | -1.64%
38 | O=C1COc2ccc(S(=O)(=O)Nc3ccc(OC(F)(F)F)cc3)cc2N1 | 2.92%

Row | Structure (SMILES) | activity change, negative = inhibition
39 | O=C(Nc1nnc(S(=O)(=O)N2CCCCCC2)s1)c1cccc(Br)c1 | -56% (active)
40 | Cc1ccc(/C=N/NC(=S)Nc2cccc(S(=O)(=O)N(C)C)c2)o1 | -4.55%
41 | O=S(=O)(/C=C/c1ccccc1)N1CCNCC1 | 0.181%
42 | CCOc1cccc(-n2nnnc2-c2ccc(OC)cc2)c1 | -2.61%
43 | COc1ccc(Cn2c(=O)sc3ccccc32)cc1OC | -4.6%
44 | Cc1ccc(/C=C2\SC(=S)N(CCC(=O)Nc3ccc(O)cc3)C2=O)cc1 | 2.79%
45 | O=C1CN(C(=O)COc2c(Cl)cccc2Cl)c2ccccc2N1 | -74.4% (active)
46 | Cc1csc(SCC(=O)Nc2sccc2C#N)n1 | 9.14%
47 | O=S(=O)(NCc1ccccn1)c1ccc(Br)s1 | -3.36%
48 | COc1ccc(Nc2ncnc3ccc(Br)cc23)c(OC)c1 | -71.5% (active)
49 | COC(=O)CCNc1ccc2c(c1)OCCO2 | -72.6% (active)
50 | Cc1ccc(C)c(OCCC(=O)Nc2cccc(S(=O)(=O)N3CCCC3)c2)c1 | 3.66%
51 | C=C(C)C(=O)O[C@H]1C/C(C)=C\C(=O)/C=C(\C)[C@H](O)[C@@H]2OC(=O)C(=C)[C@@H]21 | -73.5% (active)
52 | CC1(C)O[C@@H]2CC3C4C[C@H](F)C5=CC(=O)C=CC5(C)C4C(O)CC3(C)[C@]2(C(=O)CO)O1 (some centres not stated) | -32.3%
53 | Cc1ccc(CSCC(=O)N(C)CC(=O)Nc2cccc(F)c2)cc1 | -0.103%
54 | CCC(C)N(C(=O)CSc1ncnc2c1cnn2-c1ccccc1)C1CCS(=O)(=O)C1 (configuration not stated) | 0.752%
55 | O=C(Nc1ccccc1)Nc1ccc(C(F)(F)F)cn1 | -1.47%
56 | COc1ccc(C(=O)NC(=S)Nc2ccccc2N2CCN(S(C)(=O)=O)CC2)cc1OC | -1.5%
57 | COc1ccc(C(=O)N(Cc2ccccc2)c2ccc(C)cc2)cc1S(=O)(=O)N1CCOCC1 | 4.46%
